RmlC RmlD mix = RmlC and RmlD coupled enzyme inhibitors, primary screen, biochemical, 384-well, compound mixtures, retest; RmlC/RmlD coupled enzyme inhibition, 384-well mixture HTS; inhibition, % at 5.5 µM; actives 0.39% (n = 110,000); AID 1532, 2009; in the data active = inhibition above about 30%, passing the limit was not always enough
YopH PTP inh = YopH tyrosine phosphatase inhibitors, primary screen, biochemical, fluorescence Ex485/Em525; inhibition, % (no concentration beside the values); actives 0.16% (n = 140,000); AID 898, 2007; in the data active = inhibition above about 50%
RmlCD fluor art = counter-screen for RmlC/RmlD inhibitors: fluorescence artifact, dose response, artefact control, biochemical; shares compounds with RmlC RmlD mix; RmlC/RmlD assay fluorescence artifact counter-screen; calls only; actives 96% (n = 360); call rule not given here;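 note: compound alone with no enzyme and no substrates present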
* = called active by the depositor; / = not tested or not shown; + = active, no number. Compounds with a hit are over-represented: about 0.44% of the library has one in this group of screens.

SMILES | RmlC RmlD mix | YopH PTP inh | RmlCD fluor art
COc1cc2c(cc1OC)C(Nc1ccccc1)=NC(C)(C)C2 | / | -30 | /
COc1cccc(-c2nc(CS(=O)(=O)CC(=O)N3CCN(C)CC3)c(C)o2)c1 | 4 | -9 | /
CN(C)C(=O)COC(=O)c1cc(Cl)cc(Cl)c1N | 36* | -14 | +
CN(C)CCNc1oc(-c2ccccc2F)nc1C#N | 46* | 3 | +
CC(C)(C)n1nc2c(c1NC(=O)COc1ccc3ccccc3c1)CS(=O)(=O)C2 | -10 | 9 | /
Cc1oc2ccccc2c1-c1cn2c(n1)SCC2 | 52* | 55* | +
CCOC(=O)CSc1nc2c(sc(=S)n2-c2ccccc2OC)c(=O)n1Cc1ccco1 | -8 | -2 | /
COc1ccc(-c2cc(=O)oc3c(C)c(O)c(CN(C)C)cc23)cc1 | -3 | 31 | /
COCCN(CCOC)Cc1c(O)ccc2c3c(c(=O)oc12)CCC3 | 158 | -42 | /
COCCNC(=O)c1cc2c(=O)n3cccc(C)c3nc2n(Cc2ccncc2)c1=N | 40* | -34 | /
CCOc1cc(CNc2ccc(S(N)(=O)=O)cc2)cc(Cl)c1OC | / | -25 | /
O=c1c(-c2ccc3c(c2)OCCO3)coc2c(CN3CCOCC3)c(O)ccc12 | 13 | -35 | /
COc1ccc(C#Cc2c(-c3ccsc3)oc3ccc(-c4cc(OC)c(OC)c(OC)c4)cc23)cc1 | 60* | / | +
Nc1ccc(-c2nc3c(Cl)cc(N)cc3[nH]2)cc1 | 50* | -47 | +
CCOC(=O)c1cc2sc(C)cc2n1CC(=O)NCCc1ccccc1 | 8 | 1 | /
CCOc1ccc(C2C(C#N)=C(N)SC(N)=C2C#N)cc1OC | -2 | -32 | /
C=CCOc1ccc(C2OC34CCCCC3C(C#N)(C#N)C2(C#N)C(=N)O4)cc1 (stereo not given) | 60* | -19 | +
Cc1ccc(NC(=O)COC(=O)CNC(=O)c2ccc3ccccc3c2)c([N+](=O)[O-])c1 | / | -29 | /
COc1ccccc1-c1coc2c(CN3CCN(CCO)CC3)c(O)ccc2c1=O | 40* | 3 | +
CC(C)(C)NS(=O)(=O)c1cccc(S(=O)(=O)c2cccc(S(=O)(=O)NC(C)(C)C)c2)c1 | / | -51 | /
COC(=O)C1C(=O)CC(C)(O)C(C(=O)OC)C1/C=C/c1ccccc1 (stereo not given) | -62 | -39 | /
C=CCNC(=O)Nc1ccc(Cl)cn1 | / | -4 | /
CCCCCn1c(=NC(C)=O)c(C#N)cc2c(=O)n3ccccc3nc21 | / | -24 | /
O=C(CSC(=S)N1CCN(c2ccccc2)CC1)Nc1nc(-c2ccccc2)c(-c2ccccc2)o1 | / | -1 | /

From PubChem
